Experimental data from PubChem BioAssay (Tox21).
Results filed as inconclusive are left out. Calls of active or inactive are those of the source. Unless noted, calls come from the whole dose curve; as a rule, active = well fitted curve in the direction sought with a large enough effect in the repeat runs; inconclusive = weak or mixed curves; inactive = no such curve, though single readings can be large; an effect the other way counts as inactive or inconclusive.

Key:
[1] = target: Estrogen receptor beta (Homo sapiens) (UniProt Q92731); assay: qHTS assay to identify small molecule agonists of the estrogen receptor beta (ER-beta) signaling pathway (AID 1259377; active = well fitted activation curve with a large enough effect in the signal ratio in the repeat runs, not every such curve was filed as active; the % refers to the signal ratio)
Estrogen receptor beta (Homo sapiens), sequence (Q92731 whole entry, looked up): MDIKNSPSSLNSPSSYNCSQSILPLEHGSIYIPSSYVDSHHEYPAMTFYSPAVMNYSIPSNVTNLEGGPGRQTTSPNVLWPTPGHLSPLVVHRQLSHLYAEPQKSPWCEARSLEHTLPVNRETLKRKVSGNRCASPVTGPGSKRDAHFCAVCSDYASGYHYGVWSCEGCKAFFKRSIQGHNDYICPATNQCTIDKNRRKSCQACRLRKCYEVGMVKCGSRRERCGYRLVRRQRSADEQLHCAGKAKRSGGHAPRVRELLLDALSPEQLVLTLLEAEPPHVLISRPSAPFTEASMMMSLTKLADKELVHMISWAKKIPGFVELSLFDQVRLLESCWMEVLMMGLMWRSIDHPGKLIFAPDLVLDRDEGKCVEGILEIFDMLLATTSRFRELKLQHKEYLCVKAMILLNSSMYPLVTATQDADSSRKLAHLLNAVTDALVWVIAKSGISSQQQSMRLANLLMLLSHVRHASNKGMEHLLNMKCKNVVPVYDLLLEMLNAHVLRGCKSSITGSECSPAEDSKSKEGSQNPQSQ
In short: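 ER-beta-UAS-bla HEK293T (GripTite) cells carrying a UAS-driven beta-lactamase reporter, in medium with 2% charcoal-stripped FBS, were exposed to compounds for 16 hr at 37C; LiveBLAzer B/G FRET substrate was then added and fluorescence read after 2 hours at room temperature.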

[2] = target: Estrogen receptor beta (Homo sapiens) (UniProt Q92731); assay: qHTS assay to identify small molecule antagonists of the estrogen receptor beta (ER-beta) signaling pathway (AID 1259378; active = well fitted inhibition curve with a large enough effect in the signal ratio in the repeat runs, not every such curve was filed as active; the % refers to the signal ratio; note: potency is the fitted concentration of half-maximal effect)
In short: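 ER-beta-UAS-bla HEK293T (GripTite) cells in 2% charcoal-stripped FBS medium were preincubated 6 hr at 37C, dosed with compound, then stimulated with 1 nM E2 (final) for 16 hr; beta-lactamase reporter read by B/G FRET fluorescence after 2 hr substrate loading.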

[3] = qHTS assay to identify small molecule agonists of the androgen receptor (AR) signaling pathway in the presence of an antagonist - cell viability counter screen (AID 1259379);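 note: MDA-kb2 human breast cancer cells carrying an MMTV luciferase reporter; series mostly up to about 92 µM; nearly all actives have a fitted effect of over 25% in size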
In short: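 Seed MDA-kb2 at 3,000 cells/well; incubate 5 hr, 37C, 0% CO2. Add nilutamide to 3.0uM final, then pin compounds at 15 concentrations. Incubate 16 hr. Add CellTiter-Fluor at 15 hr, read fluorescence after 1 hr.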

[4] = qHTS assay to identify small molecule agonists of the estrogen receptor beta (ER-beta) signaling pathway - cell viability counter screen (AID 1259380); note: nearly all actives have a fitted effect of over 30% in size; note: potency is the fitted concentration of half-maximal effect
In short: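 CellTiter-Glo read, 30 min RT, same wells as bla assay; cells ER-beta-UAS-bla HEK293T; 16 hr compound, 37C; medium 2% charcoal-stripped FBS.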

[5] = qHTS assay to identify small molecule antagonists of the estrogen receptor beta (ER-beta) signaling pathway - cell viability counter screen (AID 1259382); note: series mostly up to about 92 µM; nearly all actives have a fitted effect of over 55% in size
In short: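 In this multiplexed counter screen, cells were seeded at 2,000 per well in medium with 2% charcoal-stripped FBS and incubated 6 hr before compound and 1nM final E2 were added. Sixteen hours later, ATP-based luminescence reported viability.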

[6] = target: Estrogen receptor (Homo sapiens) (UniProt P03372); assay: qHTS assay to identify small molecule agonists of the estrogen receptor alpha (ER-alpha) signaling pathway in the presence of an antagonist (AID 1259383; calls by dose curve; note: top concentration of the series differs between compounds; nearly all actives have a fitted effect of over 15% in size)
Estrogen receptor (Homo sapiens), sequence (P03372 whole entry, looked up): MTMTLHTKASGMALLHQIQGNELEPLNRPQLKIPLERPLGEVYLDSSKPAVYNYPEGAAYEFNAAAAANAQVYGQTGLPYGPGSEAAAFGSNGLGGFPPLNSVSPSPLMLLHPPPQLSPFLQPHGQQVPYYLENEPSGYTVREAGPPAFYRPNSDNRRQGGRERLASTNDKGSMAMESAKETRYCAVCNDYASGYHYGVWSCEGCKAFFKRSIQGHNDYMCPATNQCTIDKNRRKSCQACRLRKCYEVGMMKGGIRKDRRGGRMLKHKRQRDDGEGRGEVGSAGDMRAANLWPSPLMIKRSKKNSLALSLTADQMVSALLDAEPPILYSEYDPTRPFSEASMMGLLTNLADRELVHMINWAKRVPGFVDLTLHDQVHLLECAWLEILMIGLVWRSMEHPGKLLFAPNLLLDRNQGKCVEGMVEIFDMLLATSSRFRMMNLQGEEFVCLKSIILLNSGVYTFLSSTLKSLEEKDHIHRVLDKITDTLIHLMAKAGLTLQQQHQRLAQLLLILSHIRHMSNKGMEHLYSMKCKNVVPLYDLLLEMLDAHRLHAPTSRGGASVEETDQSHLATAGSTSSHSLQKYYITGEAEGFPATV
In short: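 Stably transfected VM7Luc4E2 reporter cells, kept 5 days in charcoal-stripped serum, received ICI-182,780 at 10.0nM final before compound addition. Following 22hr incubation at 37C and 5% CO2, luciferase signal was read by luminescence.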

[7] = qHTS assay to identify small molecule agonists or antagonists of the thyroid stimulating hormone receptor (TSHR) signaling pathway - wild type cell line counter screen (AID 1259384; calls by dose curve)
In short: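 Wild-type HEK293 cells were plated 18 h at 37 C/5% CO2, pin-dosed with compound plus Ro20-1724 medium, held 30 min at room temperature, then given cAMP-d2 and anti-cAMP-cryptate; fluorescence was read after 1 h. Fifteen concentrations, triplicate.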

[8] = target: Thyrotropin receptor (Homo sapiens) (UniProt P16473); assay: qHTS assay to identify small molecule antagonists of the thyroid stimulating hormone receptor (TSHR) signaling pathway (AID 1259385; calls by dose curve; note: nearly all actives have a fitted effect of over 20% in size)
Thyrotropin receptor (Homo sapiens), sequence (P16473 whole entry, looked up): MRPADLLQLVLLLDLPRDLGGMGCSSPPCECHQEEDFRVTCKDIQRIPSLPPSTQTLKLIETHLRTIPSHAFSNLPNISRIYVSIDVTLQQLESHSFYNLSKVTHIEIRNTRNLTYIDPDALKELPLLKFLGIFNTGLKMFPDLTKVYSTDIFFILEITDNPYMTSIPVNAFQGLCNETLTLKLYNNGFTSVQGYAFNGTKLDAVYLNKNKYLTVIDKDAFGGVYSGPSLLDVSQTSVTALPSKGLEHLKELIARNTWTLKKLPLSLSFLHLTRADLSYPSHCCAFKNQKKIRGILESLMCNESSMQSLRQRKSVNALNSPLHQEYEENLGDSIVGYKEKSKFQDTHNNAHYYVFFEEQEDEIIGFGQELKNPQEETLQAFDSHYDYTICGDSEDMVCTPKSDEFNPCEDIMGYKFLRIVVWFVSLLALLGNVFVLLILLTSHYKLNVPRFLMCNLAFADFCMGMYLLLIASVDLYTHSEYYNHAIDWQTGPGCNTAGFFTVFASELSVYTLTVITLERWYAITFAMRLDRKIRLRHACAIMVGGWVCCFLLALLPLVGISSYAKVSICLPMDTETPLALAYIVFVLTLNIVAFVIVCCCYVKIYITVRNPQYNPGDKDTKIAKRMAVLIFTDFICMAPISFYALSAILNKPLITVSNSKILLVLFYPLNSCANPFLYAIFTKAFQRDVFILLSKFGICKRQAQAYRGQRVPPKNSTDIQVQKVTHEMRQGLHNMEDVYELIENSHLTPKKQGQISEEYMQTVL
In short: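 TSHR-HEK293 cells were plated and held 18 h at 37C/5% CO2, then given compound plus Ro20-1724 and stimulated with TSH at 1.5 ng/mL final. After 30 min at room temperature, cAMP was detected with cAMP-d2/anti-cAMP-cryptate (1 h) by fluorescence.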

[9] = qHTS assay to identify small molecule agonists of the estrogen receptor alpha (ER-alpha) signaling pathway in the presence of an antagonist - cell viability counter screen (AID 1259386);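 note: series mostly up to about 92 µM; cells exposed to compounds for 22 h at 37 °C before the viability read; nearly all actives have a fitted effect of over 30% in size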
In short: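 Viability counter screen using VM7Luc4E2 (full-length ER-alpha, four ERE-luciferase). The cells were treated with compounds alongside ICI-182,780 10.0nM for 22hr, and live-cell protease fluorescence was quantified with CellTiter-Fluor.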
% is set by controls: 0 for no effect and ±100 for the full control effect.

O=C(O)c1ccc(S(=O)(=O)O)cc1C(=O)O
inactive: Potency [1] | Potency [2] | Potency [3] | Potency [4] | Potency [5] | Potency [6] | Potency [7] | Potency [8] | Potency [9]

CCOc1ccc(O)cc1
inactive: Potency [1] | Potency [2] | Potency [3] | Potency [4] | Potency [5] | Potency [6] | Potency [7] | Potency [8] | Potency [9]

CN1Cc2cc(C(=O)N3CCC(C4CCNCC4)CC3)ccc2NC(CC(=O)O)C1=O (stereo not given)
inactive: Potency [1] | Potency [2] | Potency [3] | Potency [4] | Potency [5] | Potency [6] | Potency [7] | Potency [9]

CC(=O)c1cccc([N+](=O)[O-])c1
inactive: Potency [1] | Potency [2] | Potency [3] | Potency [4] | Potency [5] | Potency [6] | Potency [9]

Cc1cccc(C)c1NC(=O)CN(CC(=O)O)CC(=O)O
inactive: Potency [1] | Potency [2] | Potency [3] | Potency [4] | Potency [5] | Potency [7] | Potency [8] | Potency [9]

CCN(CC)CCNC(=O)c1cc(Br)c(N)cc1OC
inactive: Potency [1] | Potency [2] | Potency [3] | Potency [4] | Potency [5] | Potency [6] | Potency [7] | Potency [8] | Potency [9]

COc1cc(Cl)ccc1Oc1ccc(Cl)cc1Cl
inactive: Potency [1] | Potency [2] | Potency [3] | Potency [4] | Potency [5] | Potency [6] | Potency [7] | Potency [9]

C=CCOC(=O)CCC1CCCCC1
inactive: Potency [1] | Potency [2] | Potency [3] | Potency [4] | Potency [5] | Potency [7] | Potency [8] | Potency [9]

OC[C@H]1O[C@@H](OCCc2ccc(O)cc2)[C@H](O)[C@@H](O)[C@@H]1O
inactive: Potency [1] | Potency [2] | Potency [3] | Potency [4] | Potency [5] | Potency [6] | Potency [9]

COCC(C)OC(C)=O (stereo not given)
inactive: Potency [1] | Potency [2] | Potency [3] | Potency [4] | Potency [5] | Potency [6] | Potency [9]

CCC(Cl)CCC(Cl)C(Cl)CC(Cl)C(Cl)C(Cl)CCl (stereo not given)
inactive: Potency [1] | Potency [2] | Potency [3] | Potency [4] | Potency [5] | Potency [7] | Potency [8] | Potency [9]

O=C(O)C(S)C(S)C(=O)O (stereo not given)
inactive: Potency [1] | Potency [2] | Potency [3] | Potency [4] | Potency [5] | Potency [7] | Potency [8] | Potency [9]

NCC(=O)O
inactive: activation [1] -2.53% [at 19 µM] | activity, negative = inhibition [2] 10% [at 19 µM] | activity change, negative = cytotoxicity [3] 0.351% [at 19 µM] | activity change, negative = cytotoxicity [4] 4.31% [at 19 µM] | activity change, negative = cytotoxicity [5] -1.05% [at 19 µM] | Potency [6] | cAMP activity change [7] -6.62% [at 18.9 µM, active compounds read high] | activity change, negative = inhibition [8] 2.94% [at 19 µM] | activity change, negative = cytotoxicity [9] 6.54% [at 19 µM]

c1cc(CCCc2ccncc2)ccn1
inactive: Potency [1] | Potency [2] | Potency [3] | Potency [4] | Potency [5] | Potency [6] | Potency [7] | Potency [9]

CC1=CCCC(C)(C)C12CCC(C)O2 (stereo not given)
inactive: Potency [1] | Potency [2] | Potency [3] | Potency [4] | Potency [5] | Potency [7] | Potency [8] | Potency [9]

O=C1C(O)=C(O)C(=O)C(O)=C1O
inactive: Potency [1] | Potency [2] | Potency [3] | Potency [4] | Potency [5] | Potency [6] | Potency [7] | Potency [9]

CC1(c2ccccc2)OC(C(=O)O)=CC1=O (stereo not given)
inactive: Potency [1] | Potency [2] | Potency [3] | Potency [4] | Potency [5] | Potency [7] | Potency [8] | Potency [9]

C=CCOc1ccccc1OCC(O)CNC(C)C (stereo not given)
inactive: Potency [1] | Potency [2] | Potency [3] | Potency [4] | Potency [5] | Potency [6] | Potency [9]

CCCCC
inactive: Potency [1] | Potency [2] | Potency [3] | Potency [4] | Potency [5] | Potency [7] | Potency [8] | Potency [9]

COC(C)(C)CCO
inactive: Potency [1] | Potency [2] | Potency [3] | Potency [4] | Potency [5] | Potency [7] | Potency [8] | Potency [9]

CCOC(=O)c1cccnc1
inactive: Potency [1] | Potency [2] | Potency [3] | Potency [4] | Potency [5] | Potency [6] | Potency [7] | Potency [8] | Potency [9]

O=[N+]([O-])c1ccc2[nH]ncc2c1
inactive: Potency [1] | Potency [2] | Potency [3] | Potency [4] | Potency [5] | Potency [6] | Potency [7] | Potency [9]

O=P(O)(OCc1ccccc1)OCc1ccccc1
inactive: Potency [1] | Potency [2] | Potency [3] | Potency [4] | Potency [5] | Potency [6] | Potency [7] | Potency [8] | Potency [9]

O=C(CS)Nc1ccccc1
inactive: Potency [1] | Potency [2] | Potency [3] | Potency [4] | Potency [5] | Potency [6] | Potency [7] | Potency [9]

COS(=O)(=O)C(F)(F)F
inactive: Potency [1] | Potency [2] | Potency [3] | Potency [4] | Potency [5] | Potency [6] | Potency [7] | Potency [9]

Cc1ccccc1S(=O)(=O)O
inactive: Potency [1] | Potency [2] | Potency [3] | Potency [4] | Potency [5] | Potency [7] | Potency [8] | Potency [9]

C=C1[C@H]2CC[C@@H]3[C@H]2C(C)(C)CCC[C@]13C
inactive: Potency [1] | Potency [2] | Potency [3] | Potency [4] | Potency [5] | Potency [6] | Potency [9]

CN(C)CCN(Cc1ccccc1)c1ccccn1
inactive: Potency [1] | Potency [2] | Potency [3] | Potency [5] | Potency [6] | Potency [7] | Potency [8] | Potency [9]

CN1C[C@H]2c3ccccc3Oc3ccc(Cl)cc3[C@@H]2C1
inactive: Potency [1] | Potency [2] | Potency [3] | Potency [5] | Potency [6] | Potency [7] | Potency [8] | Potency [9]

Clc1ccc(Cn2c(CN3CCCC3)nc3ccccc32)cc1
inactive: Potency [1] | Potency [3] | Potency [7] | Potency [9]
active: Potency [2] 11.9 µM

CCCCNc1ccc(C(=O)OCCOCCOCCOCCOCCOCCOCCOCCOCCOC)cc1
inactive: Potency [1] | Potency [2] | Potency [3] | Potency [5] | Potency [6] | Potency [7] | Potency [8]

S=C([S-])NCCNC(=S)[S-].[Mn+2]
inactive: Potency [1] | Potency [2] | Potency [3] | Potency [5] | Potency [7] | Potency [8] | Potency [9]

C/C=C/C=C/CO
inactive: Potency [1] | Potency [2] | Potency [3] | Potency [4] | Potency [5] | Potency [7] | Potency [9]

COc1cccc(N(C)C(=S)Oc2ccc3c(c2)CCCC3)n1
inactive: Potency [1] | Potency [2] | Potency [3] | Potency [5] | Potency [6] | Potency [9]

CCn1cc(C(=O)O)c(=O)c2cnc(N3CCNCC3)nc21
inactive: Potency [1] | Potency [2] | Potency [3] | Potency [4] | Potency [5] | Potency [9]

CC(C)(C)OCC1CO1 (stereo not given)
inactive: Potency [1] | Potency [2] | Potency [3] | Potency [4] | Potency [5] | Potency [7] | Potency [9]

O[C@@H](COc1cccc2ncccc12)CN1CCN(C2c3ccccc3[C@@H]3[C@H](c4ccccc42)C3(F)F)CC1 (stereo not given in full)
active: Potency [2] 16.8 µM | Potency [4] 26.6 µM
inactive: Potency [1] | Potency [3] | Potency [6] | Potency [7] | Potency [9]
